Bioassay records as filed in PubChem BioAssay.
KDM5B inhibitor = Primary screen for KDM5B Histone Demethylases FDH-coupled qHTS; Lysine-specific demethylase 5B (Homo sapiens), Q9UGL1; KDM5B demethylase, FDH-coupled NADH fluorescence (FDH is formaldehyde dehydrogenase); Potency, µM (highest dose often 57.7 µM), actives largely listed as inhibitors; hit rate 2.6% among 220,000; AID 1347165, 2019; active = well fitted inhibition curve with a large enough effect; note: nearly all actives have a fitted effect of over 70% in size
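Inhibition is measured as reduced NADH fluorescence generation from FDH coupling to formaldehyde release. Truncated KDM5BΔAP at 200 nM final acts on H3K4me3 peptide (12.5 µM in substrate mix) in pH 7.5 HEPES buffer with Tween-20, 30 min, room temperature.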
Hits are given with their value; n = inactive. This is one part of a sample in which hits are shown more often than they occur.

SMILES	KDM5B inhibitor
CCC1c2ccsc2CCN1C(=O)CC(c1ccccc1)c1ccccc1 (centres undefined)	n
CNC(=O)c1cc(-c2ccc([S+](C)(=O)[O-])cc2)cc2c1OCCN2Cc1cccnc1	35µM
COc1nc2ccccc2nc1CCC(=O)N[C@H]1COC[C@H]1Cc1cc(C)no1	28.2µM
COc1cc(F)ccc1-c1cn(C)c(=O)n2cc(CN3CCNC(=O)C3)nc12	n
O=C(COc1coc(CN2CCSCC2)cc1=O)NCc1ccccc1Cl	n
CC(C)c1ccc(OCC(=O)c2ccc3c(c2)N(CCCC(=O)N2CCOCC2)C(=O)CO3)cc1	n
Cc1ccc(C2c3cc(OCc4nc(C(=O)NCC5CC5)co4)ccc3CCN2C(=O)C2CC2)cc1 (centres undefined)	n
Cc1cn2nc(C(=O)NCc3ccc(C(C)C)cc3)cc2c(N2CCSCC2)n1	14µM
O=S(=O)(NC[C@H]1O[C@@H](CO)[C@@H](O)[C@H]1N1CCN(c2ncccn2)CC1)c1ccccc1	n
COCCN(CCOC)C(=O)c1cc(-c2ccco2)nc2ccccc12	n
Cc1nc(SCC(=O)NN2C(=O)NC3(CCCCC3)C2=O)c2ccccc2n1	n
CC(=O)N1CCc2c(n(Cc3cccnc3)n(CCc3ccccc3)c2=O)C1	n
Cc1nnnn1Cc1ccc(C(=O)N2CCc3nc(-c4cn[nH]c4)[nH]c3C2)cc1	n
O=[S+]([O-])(c1cccc(C(F)(F)F)c1)N1CCN(c2nc3ncccc3o2)CC1	n
COc1ccc(Cl)cc1NC(=O)c1nn(C)c(=O)c2ccccc12	n
CC(C)NC(=O)C[C@@H]1c2nc(NC(=O)c3ccc(F)cc3)sc2C[C@@H]2[C@](C)(CO)[C@H](O)CC[C@]21C	n
CCOCC1(C)COc2ccc(C(=O)NCc3cc(OC)cc(OC)c3)cc2N1 (centres undefined)	31.6µM
CCC(=O)NCC(c1ccc(Cl)cc1)N1CCN(C)CC1 (centres undefined)	n
Cc1cc(C(=O)CSc2n[nH]c(C3CC3)n2)c(C)n1C1CC1	n
Cc1noc2c(-c3cccnc3NCC3CCOCC3)cc(-c3ccccc3)nc12	31.6µM
COCCNC(=O)CCc1c(C)nn(-c2cccc(C)c2)c1Oc1ccccc1	n
O=C(/C=C/c1ccccc1)c1ccc2oc3ccccc3c2c1	n
Cc1c(Cl)cccc1NC(=O)CCC(=O)NNC(=O)C1CCCCC1	n
COc1ccnc(-c2nnc3ccc(Nc4cc(OC)c(OC)c(OC)c4)nn23)c1	n
CCC1CCc2sc(C(=O)N3CCN(c4ccccn4)CC3)cc2C1 (centres undefined)	n
SMILES	KDM5B inhibitor
OCCc1cnc2c(-c3nc(-c4cccnn4)no3)cnn2c1	25.1µM
Cc1nn(CC(=O)NCC2CCCO2)c(=O)c2nc(-c3ccccc3)sc12 (centres undefined)	32µM
CN(C)S(=O)(=O)N1CCC(Oc2ccc(C(=O)NCCc3ccncc3)cc2)CC1	n
CCn1c(CO)nnc1C1CC(NC(=O)c2nnc3nc(C)ccn23)C1 (centres undefined)	n
CNC(=O)c1cc(-c2ccc(CO)cc2)cc2c1OCCN2Cc1cccnc1	28µM
COc1ccc(NC(=O)COc2ccc(Cl)cc2)c2cccnc12	n
O=C1Nc2ccccc2CN(CC2CC2)C12CCNC2 (centres undefined)	n
COCCOCC(=O)N1CC(Oc2ccccc2-c2nc(C3CC3)no2)C1	n
Cc1ccc2oc(C(=O)Nc3ncc(Cc4ccccc4)s3)cc(=O)c2c1	n
CCc1ccc(N2CC(c3noc(-c4ccccn4)n3)CC2=O)cc1 (centres undefined)	n
CCCCCCCCCOc1ccc(C#N)c(O)c1	n
COc1ncccc1-c1ccnc(-c2nnc(C)n2-c2ccccc2)c1	32µM
Cc1noc(-c2ccn3c(CNC(=O)c4ccc5ccccc5n4)nnc3c2)n1	6.3µM
O=C(Nc1cccc(C(F)(F)F)c1)N1CCN(Cc2ccc(Cl)s2)CC1	n
CCCCC(CC)COc1ccc(C(C)=O)cc1 (centres undefined)	n
COc1cccc(CNC[C@H]2O[C@H](Cc3cc(-c4ccccc4)on3)CC[C@@H]2O)c1	n
Cc1cc(Cl)ccc1-c1ccccc1C=O	n
Cc1ccc(C)c(C(=O)NCc2nnc3c(-c4nc(C5CC5)no4)cccn23)c1	25.1µM
CCn1c(COc2cc(C)ccc2Cl)n[nH]c1=S	n
O=C(NCCN1CCOCC1)c1nn(Cc2ccccc2)c(=O)c2ccccc12	n
O=S(=O)(c1ccccc1)c1nnn2c1nc(N1CCOCC1)c1ccccc12	n
COCc1nc2nc(-c3ccccc3)c(-c3ccc(OC)cc3)cc2n1C	32µM
CN1C(=O)c2cccn2CC1CNC(=O)c1ccco1 (centres undefined)	n
CC(C)C[C@@H]1N[C@H](C(=O)NC(C)C)Cc2cn(Cc3ccncc3)c3cccc1c23	n
Cc1ccc(CNC(=O)c2cc(-c3ccc(C)cc3)nc3n[nH]c(-c4ccc(F)cc4)c23)cc1	n
SMILES	KDM5B inhibitor
Cc1nc2ccc(C(=O)NCc3ccncc3)cc2nc1C	n
Cc1[nH]c2ccc(Cl)cc2c1CCNC(=S)NC(C)(C)C	n
Cn1cccc1CN1CCCC2(C1)C(=NC1CCCCC1)NC(=O)N2c1cc(F)cc(F)c1 (centres undefined)	n
CCOc1cccc(-c2noc(-c3nnn4c3COC(c3cccc(OC)c3)C4)n2)c1 (centres undefined)	25.1µM
CC1CN(CCS(=O)c2ccccc2)CC(C)O1 (centres undefined)	n
NC(=O)Cn1ccc2cc(OCC3CCN(C(=O)COc4ccccc4)CC3)cnc21	35µM
c1cncc(COc2cc3c(cn2)NCCN(Cc2ccsc2)C3)c1	35µM
CC(=O)OCc1cc(=O)n2nc(C3CCCCC3)sc2n1	n
COc1ccc(-c2nnc3n(CCc4ccccc4)c(=O)c4ccccc4n23)cc1	n
O=C1Nc2ccccc2CC12CCN2Cc1ccc(C(F)(F)F)cc1 (centres undefined)	n
COCCn1ncc(N2CCCC(CC(=O)N3CCN(c4ccccn4)CC3)C2)cc1=O (centres undefined)	n
O=C1CCc2cc(-c3csc(NC4CC4)n3)ccc2N1	n
O=C1c2[nH]nc(-c3ccccc3O)c2C(c2cccc(O)c2)N1Cc1ccncc1 (centres undefined)	n
CC1(C(=O)NCc2cccs2)CCCCC(=O)N1 (centres undefined)	n
COc1ccc(-c2cc3c(=O)n(CCNC(=O)c4c(F)cccc4F)ccn3n2)cc1	22µM
C#CCN1CCN(CC(=O)Nc2cccc(F)c2)CC1	n
CCOc1cc2c(cc1NC(=O)CC1CCCC1)OC(C)C2 (centres undefined)	n
CCC(=O)Nc1ccc(S(=O)(=O)NCCn2nc(-c3ccc(Cl)cc3)ccc2=O)cc1	n
c1cnnc(-c2noc(C3(Cn4cccn4)CC3)n2)c1	n
CN(CC(=O)Nc1cccc(F)c1)C(=O)Cc1csc(-c2cccc(Br)c2)n1	n
Cc1ccc(S(=O)(=O)Nc2ccccc2SCc2cc(=O)n3cc(Cl)ccc3n2)cc1	n
Nc1cccc(-c2ccc(N3CCOCC3)nn2)c1	n
COc1ccc(OCCNC(=O)c2ccc3[nH]c(C)c(C)c3c2)cc1	n
CC(C)NC(=O)C1CCc2nnc(CNC(=O)C3CC3)n21 (centres undefined)	n
COC(=O)CNc1ccccc1	n
CCn1ncc(NC(=O)Cn2ncc3cc(-c4ccc(N(C)C)cc4)ccc32)n1	14.1µM
Cn1c(=O)c(=O)n(C)c2cc(C(=O)NCc3ccccc3Cl)ccc21	n
COCCNc1ncc(-c2ccc(OC)c(OC)c2)c2c1OCC2	35µM
Clc1cnccc1CN1CCNc2cnc(Oc3ccccc3)cc2C1	n
O=C(c1ccccc1)N(Cc1ccco1)Cc1cccs1	n
